Inhibition data for 97 compounds are collected here from PubChem BioAssay AID504329 (Southern Research Specialized Biocontainment Screening …, 2011).

The whole screen tested about 340,000 compounds, of which about 1,000 (0.29%) were called active. These entries were drawn from the full list. Entries with a potency or affinity are not part of this list. A number with no mark means an inactive call. Rule as the data show it: inconclusive = inhibition above about 27% without an active follow-up result; inactive = below that.

The assay in a line: NS1A inhibition, H1N1 influenza, cell based functional assay (AID 504329). The note with it: percent inhibition, at 12.5 µM, stronger effect = higher value.
With `CSCC[C@H](NC(=O)OC(C)(C)C)C(=O)N1CCC(C(=O)N[C@@H](C)C(=O)NC(C)c2ccccc2)CC1` (some centres not stated), the inhibition is 4.49%.

Consider `CCc1ccc(CN(C)C(=O)c2ccc3c(=O)n4c(nc3c2)CCC4)cc1`, for which the inhibition is -7.99%.

Take `COc1cccc2c1C(=O)c1c(O)c3c(c(O)c1C2=O)CC(O)(C(C)=O)CC3OC1CC(O)C(O)C(C)O1` (configuration not stated): the inhibition was 20.6%.

For `CCCCC(=O)OCC(=O)C1(O)Cc2c(O)c3c(c(O)c2C(OC2CC(NC(=O)C(F)(F)F)C(O)C(C)O2)C1)C(=O)c1c(OC)cccc1C3=O` (configuration not stated), the inhibition is 14.4%.

For `COc1cccc2c1C(=O)c1c(O)c3c(c(O)c1C2=O)CC(O)(C(C)=O)CC3OC1CC(N(C)C)C(O)C(C)O1` (configuration not stated), the inhibition is 19.1%.

As for `COc1cccc2c1C(=O)c1c(O)c3c(c(O)c1C2=O)C[C@@](O)(C(=O)CO)C[C@@H]3OC1CC(N)C(O)C(C)O1` (some centres not stated), the inhibition was 15%.

For the compound `COc1cccc2c1C(=O)c1c(O)c3c(c(O)c1C2=O)C[C@@](O)(C(=O)CO)C[C@@H]3O[C@H]1C[C@H](N)[C@H](O)[C@H](C)O1`, the inhibition is 20.3%.

With `C/C(=N\NC(=O)c1ccc(Cl)c(Cl)c1)c1cccc(NC(=O)C(C)C)c1`, the inhibition is -0.88%.

With `COc1cccc2c1C(=O)c1c(O)c3c(c(O)c1C2=O)CC(O)(C(=O)CO)CC3OC1CC(N(C)C)C(O)C(C)O1` (configuration not stated), the inhibition was 18.7%.

`COc1cccc2c1C(=O)c1c(O)c3c(c(O)c1C2=O)C[C@](O)(C(C)=O)C[C@H]3O[C@@H]1C[C@@H](N)[C@@H](O)[C@@H](C)O1`: the inhibition is 24.5%.

As to `COC(=O)CC1=C(C(=O)OC)C(c2ccc3c(c2)OCO3)C(C#N)=C(N)O1` (configuration not stated), the inhibition was -5.88%.

With `Cc1cc(C)c(NC(=O)c2ccc(CN3CCc4ccccc4C3)cc2)c(C)c1`, the inhibition is 12.4%.

For the compound `COc1ccccc1/C=C/C=C1\Oc2c(ccc(O)c2CN2CCN(CCO)CC2)C1=O`, the inhibition is 6.54%.

Consider `CC(C)n1cc(C#N)c(N)n1`, for which the inhibition is -24.1%.

In the case of `Cc1ccc2c(CN3CCCCC3C)cc(=O)oc2c1C` (configuration not stated), the inhibition was -6.02%.

As for `O=C(COC(=O)c1cccc(O)c1)Nc1ccc(Cl)cc1C(=O)c1ccccc1`, the inhibition was -7.75%.

In the case of `CSC1=NCCN1C(=O)c1c(-c2c(F)cccc2Cl)noc1C`, the inhibition was -23.1%.

As to `Cc1ccc(C2C(N)C(=O)N2c2ccc(C)cc2)cc1` (configuration not stated), the inhibition is -20.6%.

Consider `Cc1ccc(NC(=O)CN(C)C(=O)Cc2ccc(Cl)c(Cl)c2)cc1`, for which the inhibition was 9.85%.

Turning to `Cc1ccc(S(=O)(=O)NNC(=O)c2cnn(-c3ccc(Cl)cc3)c2C(F)(F)F)cc1`, the inhibition was -16.4%.

As to `Cc1cccc(C)c1NC(=O)CN(C)C(=O)c1cccc(S(=O)(=O)N2CCN(c3ccccc3)CC2)c1`, the inhibition is 1.58%.

In the case of `NC1=NC(=O)/C(=C/C=C/c2cccs2)S1`, the inhibition is -14.1%.

On to `COc1ccc(/C=C/C=C2\N=C(SC)SC2=O)cc1`, for which the inhibition is 18%.

Consider `CC(C)CCNC(=O)CCc1nnc2n(CCCOC(C)C)c(=O)c3ccccc3n12`, for which the inhibition was -5.28%.

Regarding `Cc1ccc(SCCN)cc1C`, the inhibition is 8.4%.

As for `O=C1CC(c2ccccc2)CN1` (configuration not stated), the inhibition was -20.7%.

With `COc1cc(CNC2CCC(C)C2)cc(OC)c1` (configuration not stated), the inhibition was 4.05%.

Take `Cc1ccc(NC2=CC(=O)C(=O)c3ccccc32)cc1`: the inhibition was 2.25%.

As for `Cc1ccc(SC2=C(Sc3ccc(C)cc3)C(=O)c3ccccc3C2=O)cc1`, the inhibition was 4.19%.

On to `NC(=O)CC(NC(=O)Cc1cccc2ccccc12)c1ccc(N2CCc3ccccc3C2)c([N+](=O)[O-])c1` (configuration not stated), for which the inhibition is 14.5%.

For the compound `CC1N(C)c2cc(NC(=O)c3ccco3)c(P(=O)(Nc3ccc([N+](=O)[O-])cc3)N3CCOCC3)cc2C1(C)C` (configuration not stated), the inhibition was 10.5%.

On to `CC1(C)Oc2ccc(NC(=O)c3ccco3)cc2O1`, for which the inhibition was -10.6%.

`Cc1ccc(C2(C)NC(=O)N(CC(=O)N3CCN(C(=O)c4cccs4)CC3)C2=O)cc1` (configuration not stated): the inhibition is -14.4%.

Take `Nc1oc2ccccc2c1C(=O)Cc1ccccc1O[C@@H]1O[C@H](CO)[C@@H](O)[C@H](O)[C@H]1O`: the inhibition was -10.9%.

With `COc1cccc(NC(=O)CSc2nc(C)cs2)c1`, the inhibition was -1.99%.

On to `COc1cccc(NC(=O)CSc2nnc(C)s2)c1`, for which the inhibition is -8.01%.

`COC(=O)c1ccc(NC(=O)CSc2nn3c(=O)c(C)nnc3s2)cc1`: the inhibition was 8.48%.

As to `COc1ccc(NC(=O)CSc2nnc(C)c(=O)n2N)cc1`, the inhibition is 3.72%.

Regarding `CC(C)Oc1ccc(-c2cc(=O)[nH]c(=O)[nH]2)cc1`, the inhibition was 2.31%.

As to `Cc1c(C(=O)OCC(=O)Nc2cccc(S(N)(=O)=O)c2)oc2c1ccc1ccccc12`, the inhibition was -6.11%.

With `Cc1cc(=O)n2c3ccccc3n(CC(O)CN3CCC(C)CC3)c2c1C#N` (configuration not stated), the inhibition is -2.23%.

On to `O=C(c1cccc(Cl)c1)N1CCN(C2CCCCCC2)CC1`, for which the inhibition is -6.08%.

For the compound `O=C(Nc1nccs1)c1ccc(COc2ccccc2)o1`, the inhibition was -27.9%.

Turning to `COc1ccc(-c2nc(N)n(C(=O)Cc3ccccc3)n2)cc1`, the inhibition is 0.25%.

For the compound `Oc1ccc(Cl)cc1/C=N/c1nccs1`, the inhibition was -1.76%.

Consider `Cc1ccc(O)c(N=Nc2nccs2)c1`, for which the inhibition was 26.6%.

Take `O=C(OCC(=O)N1CCN(c2ccccc2)CC1)c1ccc2ncsc2c1`: the inhibition is 3.79%.

Take `CC(C)(CO)NS(=O)(=O)c1ccc2c(c1)C(=O)c1cc(S(=O)(=O)NC(C)(C)CO)ccc1-2`: the inhibition was -3.45%.

In the case of `COc1ccc(C(=O)NC2CCc3ccccc32)cc1OC1CCN(C(C)=O)CC1` (configuration not stated), the inhibition is -1.94%.

As to `CS(=O)(=O)N1CCc2cc(S(=O)(=O)NCCNS(=O)(=O)c3ccc4c(c3)CCN4S(C)(=O)=O)ccc21`, the inhibition was -9.03%.

Turning to `Fc1cccc(CN2CCSCC2)c1`, the inhibition is -2.65%.

Take `O=C(NCC(c1ccco1)N1CCc2ccccc21)C(=O)Nc1ccc(F)cc1F` (configuration not stated): the inhibition was -6.42%.

Take `Cc1cc(N/N=C/c2ccc(O)cc2O)c2ccccc2n1`: the inhibition is 0.21%.

Turning to `Cc1nc2ccccc2nc1N/N=C/c1ccc(O)cc1`, the inhibition is 13.5%.

Turning to `CCN(CC)S(=O)(=O)c1ccc(N/N=C/c2ccc(O)cc2)nc1`, the inhibition was 7.84%.

For the compound `O=[N+]([O-])c1ccccc1/C=N/Nc1nccnc1Cl`, the inhibition was 1.6%.

Turning to `CCN(CC)S(=O)(=O)c1ccc(N/N=C/c2cc(OC)ccc2O)nc1`, the inhibition is 5.6%.

As for `Oc1ccc(/C=N/Nc2cccc(Cl)n2)c(O)c1`, the inhibition was 10.3%.

With `Oc1cccc(C=NNc2ccccn2)c1`, the inhibition is -19.8%.

In the case of `Clc1nccnc1N/N=C/c1ccc(Br)cc1`, the inhibition is -20.8%.

`CC(C)(NO)/C(=N/O)c1cccs1`: the inhibition was 3.4%.

In the case of `CC(C(=O)N1CCc2ccccc21)N1CCN(c2cccc(C(F)(F)F)c2)CC1` (configuration not stated), the inhibition was -0.63%.

`CCOC(=O)CSC1=N/C(=C\c2ccc(OC)c(OC)c2)C(=O)N1C`: the inhibition was 2.72%.

On to `COc1ccc(-c2ccc3nnc(SCC(=O)N4CCCC4)n3n2)cc1`, for which the inhibition is -5.09%.

`O=C(Nc1nccs1)c1cccnc1Cl`: the inhibition was -9.22%.

`CCc1nnc(NCn2nc(C)cc2C)s1`: the inhibition is 6.15%.

Consider `C=CCc1c(C)nc(C)nc1N/N=C/c1ccccc1`, for which the inhibition was -4.1%.

Consider `C=CCc1c(C)nc(C)nc1N/N=C/c1ccc(F)cc1`, for which the inhibition is -0.47%.

As to `Oc1ccc(/C=N/Nc2ccnc3cc(Cl)ccc23)c(O)c1`, the inhibition is -16%.

`Oc1ccc(/C=N/Nc2nccnc2Cl)cc1`: the inhibition is 5.54%.

Consider `Cc1c(OCC(F)(F)F)ccnc1CSc1nc2ccccc2[nH]1`, for which the inhibition was -9.09%.

As to `CCOc1ccc(OCCC(=O)N(CCCOC)c2c(N)n(Cc3ccccc3)c(=O)[nH]c2=O)cc1`, the inhibition was -2.75%.

In the case of `O=C1NC(=O)c2cc3ccccc3cc21`, the inhibition was -8.8%.

With `O=C(Cn1ccccc1=O)NCc1ccc(F)cc1`, the inhibition is -15.8%.

Take `NC1=C(Br)C(=O)c2ccccc2C1=O`: the inhibition is 1.89%.

Regarding `Cc1cccc(NC2=C(NCCO)C(=O)c3ccccc3C2=O)c1`, the inhibition is 26.8%.

Turning to `COc1ccc(NC2=C(NCCO)C(=O)c3ccccc3C2=O)cc1`, the inhibition was 23.4%.

Regarding `CCOc1ccc(NC2=CC(=O)C(=O)c3ccccc32)cc1`, the inhibition is -7.73%.

On to `COC1=C(Nc2ccccc2)C(=O)C(OC)=C(Nc2ccccc2)C1=O`, for which the inhibition is 8.96%.

On to `O=C1C(Cl)=C(Nc2ccc(O)cc2)C(=O)c2ccccc21`, for which the inhibition was 13.6%.

As for `COc1ccc(NC2=C(c3ccc(OC)cc3)C(=O)c3ccccc32)cc1`, the inhibition was 5.77%.

As for `COc1ccc(C2=C(Nc3ccccc3)c3ccccc3C2=O)cc1`, the inhibition was -2.55%.

With `CSCCC(=O)NC1CCCN(CCc2ccccc2)C1` (configuration not stated), the inhibition is -10.8%.

On to `O=C(NC1=NCCS1)c1cc(-c2cccs2)nc2ccccc12`, for which the inhibition is 1.99%.

For `Clc1cccc(CN2CCCCCCC2)c1Cl`, the inhibition was -8.07%.

As for `COc1cc(C2NC(=O)NC(C)=C2C(=O)OC2CCC(C)CC2)ccc1O` (configuration not stated), the inhibition is -1.48%.

In the case of `CCC(=O)Nc1nc(-c2ccccc2)nc(SC)c1C(C)=O`, the inhibition is 5.59%.

`O=C(NCCCN1CCCC1=O)C(=O)NCC1OCCCN1S(=O)(=O)c1cc(F)ccc1F` (configuration not stated): the inhibition was -6.67%.

With `Cc1ccc(C(=O)N2CCN(c3ccc(NC(=O)c4cccnc4Cl)cc3)CC2)cc1`, the inhibition is 0.28%.

Consider `Cc1ccc(NC2=C(N3CCCCC3)C(=O)c3ccccc3C2=O)cc1`, for which the inhibition is 28.7%.

Turning to `CC(=O)c1ccc(NC2=C(N3CCOCC3)C(=O)c3ccccc3C2=O)cc1`, the inhibition was 3.86%.

Take `COc1ccc(C2=C(Nc3ccc(C)cc3)c3ccccc3C2=O)cc1`: the inhibition is -3.38%.

For `Cc1ccc(NC2=C(Cl)C(=O)c3ccccc3C2=O)cc1`, the inhibition was 2.23%.

Regarding `COc1ccc(NC2=C(NC(C)=O)C(=O)c3ccccc3C2=O)cc1`, the inhibition is 0.92%.

`O=C1C(Cl)=C(Nc2ccccc2)C(=O)c2ccccc21`: the inhibition is -3.5%.

As to `COC1=C(Nc2ccc(OC)cc2)C(=O)C(OC)=C(Nc2ccc(OC)cc2)C1=O`, the inhibition is 0.15%.

On to `CCN(CC)c1ccc(NC2=C(Cl)C(=O)c3ccccc3C2=O)cc1`, for which the inhibition was 27.5%.
